High-throughput results: PubChem BioAssay, National Center for Advancing Translational Sciences (NCATS)
DT40 TDP1 CPT: growth inhibition of DT40 Tdp1-/-;hTDP1 cells with camptothecin (screen for TDP1 inhibitors); 420,000 tested, 12% active; chicken DT40 Tdp1-/-;hTDP1 cells + 20 nM CPT, ATP luminescence, 48 h; Potency, µM (series often up to 46.2 µM), without a hit: at the highest dose activity change, negative = growth inhibition, usual class: inhibitors; also: potency is read from the fitted curve at half-maximal effect; nearly all actives have a fitted effect of over 55% in size
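Chicken DT40 Tdp1-/- cells stably complemented with human TDP1 were seeded at 400 cells/well in medium containing 20 nM camptothecin, exposed to pin-transferred compounds, and grown at 37 °C for at least 48 hr. Viability was read as ATP luminescence.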
LDHA inh: inhibitors of human lactate dehydrogenase A; P00338; purified LDHA, NADH/diaphorase-resazurin fluorescence; stronger effect = lower value; activity change, % (values are at about 110 or 230 µM); 480,000 tested, 0.15% active; AID 1347041; in the data active = activity change below about -30%; inconclusive = mostly about -25% to -30%;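 also: plate controls were DMSO wells for no effect and wells without enzyme for full effect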
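Human LDH5 (2 nM) was incubated with 0.06 mM NADH and 0.2 mM pyruvate for 5 min at room temperature in Tris pH 7.4. Remaining NADH was coupled through diaphorase/resazurin, and resorufin fluorescence was read at 0 and 20 min.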
IL-1B inflam inh: inflammasome signaling inhibition, IL-1 beta readout; THP-1 LPS/ATP IL-1B secretion, AlphaLISA, 16 h; stronger effect = lower value; activity change, % at 57.5 µM; 360,000 tested, 4.7% active; AID 743279; in the data active = activity change below about -50%; inconclusive = mostly about -30% to -49%
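Secreted IL-1B measured by AlphaLISA bead assay after 16 h compound exposure of THP-1 cells; compounds (final up to 57.5 uM) added 1 h before LPS (250 ng/mL) and ATP (1.25 mM) stimulation; lower signal means less secretion.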
RORg inh: inhibitors of mouse ROR gamma transcriptional activity; P51450; Drosophila S2 Gal4-RORgamma UAS-luciferase reporter, 20 h; Potency, µM (top dose mostly 53.6 µM), for inactives: top-dose activity change, negative = inhibition, hits mostly inhibitors; 310,000 tested, 5.4% active; also: potency is read from the fitted curve at half-maximal effect; nearly all actives have a fitted effect of over 60% in size
Target sequence (P51450 whole entry, looked up, the tested form may be a part): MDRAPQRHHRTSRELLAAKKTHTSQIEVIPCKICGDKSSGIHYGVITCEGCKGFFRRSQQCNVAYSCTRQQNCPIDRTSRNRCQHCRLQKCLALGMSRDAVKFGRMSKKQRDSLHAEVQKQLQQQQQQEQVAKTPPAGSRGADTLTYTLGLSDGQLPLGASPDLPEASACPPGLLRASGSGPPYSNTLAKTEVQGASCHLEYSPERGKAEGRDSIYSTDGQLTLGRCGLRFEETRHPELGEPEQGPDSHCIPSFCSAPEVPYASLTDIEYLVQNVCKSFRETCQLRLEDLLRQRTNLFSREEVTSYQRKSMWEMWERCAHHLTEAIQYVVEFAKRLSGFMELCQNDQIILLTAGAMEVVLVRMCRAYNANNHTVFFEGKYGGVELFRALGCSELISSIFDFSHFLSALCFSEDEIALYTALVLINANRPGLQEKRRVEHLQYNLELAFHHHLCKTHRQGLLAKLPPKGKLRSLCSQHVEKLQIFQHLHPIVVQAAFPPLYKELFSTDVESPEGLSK
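In this cell-based reporter format, copper sulfate (700 uM final) drives Gal4–ROR gamma fusion expression from a metallothionein promoter in Drosophila Schneider cells; compounds preincubated 1 hr, reporter read after 20 hr at ambient temperature.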
VP16 counter: counter-screen for ROR gamma inhibitors: Gal4-VP16 reporter. Drosophila S2 Gal4-VP16 UAS-luciferase, luminescence, 20 h. Potency, µM (titrated, usually from 53.6 µM), without a hit: top-dose activity, negative = inhibition, actives largely listed as inhibitors. 310,000 tested, 3.5% active. AID 2546;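 also: Gal4-VP16 expression switched on by copper sulfate through the metallothionein promoter; potency is read from the fitted curve at half-maximal effect; nearly all actives have a fitted effect of over 50% in size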
DT40 TDP1 no CPT: qHTS for Inhibitors of human tyrosyl-DNA phosphodiesterase 1 (TDP1): qHTS in cells in absence of CPT; DT40 Tdp1-/- hTDP1 cells, no CPT, ATP luminescence, 48 h; Potency, µM (doses to about 46.2 µM), for inactives: at the highest dose activity change, negative = growth inhibition, actives largely listed as inhibitors; 420,000 tested, 15% active; AID 686978, 2013; also: potency is read from the fitted curve at half-maximal effect; nearly all actives have a fitted effect of over 55% in size
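Luminescent ATP content (CellTiter-Glo) served as the growth readout. Knockout chicken DT40 cells expressing human TDP1 were exposed to compounds without camptothecin for a minimum 48 hr at 37 °C.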
* hit, by the source's call; ? = inconclusive; nt = no result shown; ! = not active in a repeat. A selection: hits, their analogues and other compounds. The true share with any hit is near 18%. Unless noted, calls follow the shape of the dose curve; as a rule, active = well fitted curve in the direction sought with a large enough effect; inconclusive = small, poorly fitted or top-dose-only effect, or another doubt; inactive = no such curve, though single readings can be large; an effect the other way counts as inactive or inconclusive. Unless noted, % is scaled to controls: 0 for no effect and ±100 for the full control effect.

SMILES	DT40 TDP1 CPT	LDHA inh	IL-1B inflam inh	RORg inh	VP16 counter	DT40 TDP1 no CPT
CCCCCC(=O)NC(=S)Nc1ccc(N2CCOCC2)cc1	-8%	-4	-11	1.3µM*	2.2µM*	?
O=C(Cn1nnc(-c2ccccc2)n1)N1CCCC1c1ccc2c(c1)OCCCO2 (stereo unspecified)	nt	4	nt	nt	nt	nt
O=C(N/N=C/c1ccc([N+](=O)[O-])s1)c1cccc(Br)c1	9.2µM*	-9	1	1.1µM*	1.3µM*	10µM*
Cn1cc(CCCC(=O)NCc2ccc(F)cc2)c2ccccc21	?	-5	-9	-2%	0%	21µM*!
O=C(COC(=O)CNC(=O)c1ccc([N+](=O)[O-])o1)Nc1ncc(C(F)(F)F)cc1Cl	-8%	-1	-17	nt	nt	?
COc1cc2c3nnc(-c4ccc(F)cc4)c-3cn(Cc3ccccc3F)c2cc1OC	3.7µM*	-1	-60*	6.3µM*	5µM*	2.6µM*
COCCN(CCOC)C(=O)c1cc(Cl)ccc1F	nt	-4	nt	nt	nt	nt
COc1ccc(S(=O)(=O)N(C(C)=O)c2ccc(OC(C)=O)c3ccccc23)cc1[N+](=O)[O-]	3.3µM*	-4	124	?	?	3.7µM*
CCOc1ccccc1NC(=O)C(NCC1CCCCC1)c1ccccc1 (stereo unspecified)	?	3	51	-32%	8%	-82%
Cc1ccn2c(Nc3ccccc3C)c(-c3cccnc3)nc2c1	16µM*	3	-14	-2%	-4%	?
COc1ccc2[nH]cc(C(C(=O)O)N3CCN(Cc4ccccc4)CC3)c2c1 (stereo unspecified)	nt	-11	nt	nt	nt	nt
COc1ccc(Oc2nc3c(C)cccn3c(=O)c2/C=C(\C#N)c2nc3ccccc3[nH]2)cc1	?	1	nt	nt	nt	?
COc1ccc(CCNC2=C(Cl)C(=O)N(CCc3ccc(OC)c(OC)c3)C2=O)cc1OC	15µM*	-2	27	6%	-5%	10µM*
CCOC(=O)C(=N/O)/C(C)=N/NC(=O)C(=O)Nc1ccc(Cl)cc1	4.1µM*	-2	-23	-44%	20µM*	2.1µM*
Cc1cc2nc(N3C(=O)CNC3=S)sc2cc1C	?	-4	-97*	1µM*	3.2µM*	5.8µM*
CC1CN(C(=O)CSc2cn(CC(=O)N3CCOCC3)c3ccccc23)CC(C)O1 (stereo unspecified)	-4%	1	3	0%	2%	18%
COc1ccc(NC(=O)c2c(N)c(C(=O)c3ccc(OC)cc3)n3ccccc23)cc1	-23%	-3	nt	nt	nt	?
CCOC(=O)c1cnc2c(C)c(Cl)ccc2c1N1CCN(CC)CC1	?	-5	-82*	-22%	-9%	?
Cc1cc(-n2c(SCC(=O)Nc3ccc(F)c(F)c3)nc3n[nH]c(C)c3c2=N)ccc1Cl	2.6µM*	0	-6	-44%	?	1.5µM*
O=C(Nc1ccc(Cl)c(-c2nc3ccccc3[nH]2)c1)c1ccc2c(c1)OCO2	?	-5	31	?	-1%	23µM*
CCCCC1CCC(c2nc(C#N)c(N3CCN(C)CC3)o2)CC1 (stereo unspecified)	nt	5	nt	nt	nt	nt
Cc1cc2oc(=O)cc(CN3CCCC3)c2cc1Cl	-25%	-1	23	nt	nt	-27%
O=C(/C=C/C=C/c1ccccc1)c1ccco1	?	-3	?	26%	4%	18µM*
Cc1ccc(Cc2c(-c3cccc(Cl)c3)nc3ccc(C)cn23)cc1	?	-3	-8	nt	nt	16µM*
COC(=O)CC1Oc2cc3oc4c(c3cc2O1)C(=O)CC(C)(C)C4 (stereo unspecified)	nt	nt	nt	5µM*	?	nt
SMILES	DT40 TDP1 CPT	LDHA inh	IL-1B inflam inh	RORg inh	VP16 counter	DT40 TDP1 no CPT
CCN1CCN(Cc2ccc(NC(=O)c3ccc(C)c(NC(=O)c4nccn4C)c3)cc2C(F)(F)F)CC1	-25%	0	-58*	?	?	-29%
CCOc1ccc2c3c(c(=O)oc2c1OCC)CCCC3	?	-6	-52*	24%	11%	?
C/C(=N\NC(=S)NC(C)C)c1ccco1	?	-6	-14	?	4.5µM*	?
COc1ccccc1C(=O)NC(=S)Nc1ccc(Cc2ccncc2)cc1	?	0	29	?	-15%	18µM*
CCOC(=O)c1c(NC(=S)Nc2ccc(OCC)cc2)sc2c1CCN(C)C2	-28%	-4	-6	-30%	16%	-18%
O=C(CN1CCCCCC1)Nc1cccc(NC(=O)CN2CCCCCC2)c1	-3%	-9	-3	-1%	-11%	-27%
COc1cccc(C(=O)OCc2nc(N)c3ccccc3n2)c1	nt	-4	nt	nt	nt	nt
O=C(Nc1nnc(-c2cccs2)o1)C1CC1	0%	-2	4	7.1µM*	7.1µM*	3%
CC1(C)CC(=O)c2c(oc3cc(O)c(O)cc23)C1	?	13	-15	-26%	-5%	?
COc1ccc(N(CC(=O)NCc2ccco2)S(C)(=O)=O)cc1Cl	15%	8	3	0%	2%	-2%
CC1CCN(C(=S)Nc2ccc(F)cc2)CC1	?	15	-9	?	?	?
